Hsp90 Hop PPI: changes Hsp90-Hop TPR2A binding signal, up or down. AlphaScreen TPR2A-His6 binding biotin-Hsp90 C-terminal peptide. Potency, µM (highest dose often 57 µM). 0.44% of 71,000 active. AID 595; active = well fitted curve in either direction with a large enough effect; inconclusive = small, poorly fitted or top-dose-only effect, or another doubt
FLuc inh: inhibitors of firefly luciferase | AID 411 | P08659 | purified firefly luciferase, luminescence, 8 min | 2.2% of 72,000 active | Potency, µM (series often up to 57.1 µM), most hits filed as inhibitors; also: nearly all actives have a fitted effect of over 40% in size
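Luminescence read-out after 8 min at room temperature; enzyme reaction used luciferin plus 10 uM ATP (linear range) in imidazole buffer pH 7.2 with KCl, MgCl2, Tween 20 and BSA. Each sample was run as a titration.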
IMPase cell inh: membrane-permeable compound that blocks inositol monophosphatase | inhibition (IP1 accumulation), % at 46.1 µM | 120,000 tested, under 10 active | CHO-M1 cells, IP1 accumulation, HTRF TR-FRET ratio | AID 901 | P97697; active = well fitted curve in the direction sought with a large enough effect in the signal ratio, not every such curve was filed as active; inconclusive = small, poorly fitted or top-dose-only effect, or a change in a side signal; inactive = no such curve, though single readings can be large or run the other way; the % refers to the signal ratio;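 also: cells stimulated with carbachol in lithium chloride buffer; higher means more IMPase inhibition seen as more IP1 and lower FRET ratio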
Target sequence (P97697 whole entry, looked up): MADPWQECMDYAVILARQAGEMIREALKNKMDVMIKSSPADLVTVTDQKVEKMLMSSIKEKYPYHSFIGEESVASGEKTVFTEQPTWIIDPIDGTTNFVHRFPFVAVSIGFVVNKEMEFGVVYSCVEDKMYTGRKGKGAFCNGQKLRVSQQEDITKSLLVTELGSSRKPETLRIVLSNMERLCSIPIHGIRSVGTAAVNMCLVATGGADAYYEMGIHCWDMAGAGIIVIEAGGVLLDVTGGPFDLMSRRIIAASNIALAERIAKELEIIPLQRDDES
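Carbachol-driven Gq signalling in CHO-M1 cells (2000/well) generates IP1. Compounds that block IMPase raise IP1 and so reduce the FRET signal from Eu-anti-IP1 and d2-IP1 after a 10 min room-temperature lysis.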
p53ts 39C kill: cytotoxicity in p53ts cells at nonpermissive temperature; H1299-p53A138V viability at 39C, ATP luminescence, 24 h; Potency, µM (top dose mostly 46.1 µM), most hits filed as cytotoxic; 1.5% of 130,000 active; also: nearly all actives have a fitted effect of over 55% in size
p53ts 32C tox: p53ts cell cytotoxicity, permissive temperature; 0.93% of 130,000 active; Potency, µM (highest dose often 46.1 µM), usual class: cytotoxic; H1299-p53A138V at 32C, ATP luminescence viability, 24 h; also: nearly all actives have a fitted effect of over 55% in size
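Cells: H1299 p53ts (A138V), 600/well, pre-incubated 16–30 h at 37C. Cpd up to 46 uM, 24 h, 32C. Readout: ATPlite luminescence, 20 min RT. Normalization: DMSO vs tamoxifen 100 uM. AC50 by Hill equation.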
IkB sig inh: IkB pathway inhibition in ABC-DLBCL cells | 0.04% of 110,000 active | ABC-DLBCL IkBa-CBG/CBR dual luciferase ratio, 4 h; response scale: scaled: untreated 0%, proteasome inhibitor 100% | Potency, µM (series often up to 57.1 µM) | AID 445; active = well fitted curve in the direction sought with a large enough effect in the signal ratio, not every such curve was filed as active; inconclusive = small, poorly fitted or top-dose-only effect, or a change in a side signal; the % refers to the signal ratio;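 also: the direction sought is a rising ratio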
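Curves were fitted separately to fusion (green), unfused (red) and ratio luminescence, then classed by r2, magnitude and activity. Cells: OCI-Ly3, 4 h compound plus doxycycline at 37C; 10 uM MG-132 defined full response.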
Numbers stand for hits; i = inactive; ? = inconclusive; nt = no result shown; ! = a repeat was not active; [ ] = remark or other dose. The entries come from a sample that favours hits as a whole. Unless noted, calls follow the shape of the dose curve; as a rule, active = well fitted curve in the direction sought with a large enough effect; inconclusive = small, poorly fitted or top-dose-only effect, or another doubt; inactive = no such curve, though single readings can be large; an effect the other way counts as inactive or inconclusive.

SMILES	Hsp90 Hop PPI	FLuc inh	IMPase cell inh	p53ts 39C kill	p53ts 32C tox	IkB sig inh
OCCOCCNc1ncnc2c1cnn2-c1ccccc1	nt	i	i	nt	nt	nt
C=CC1=C(C)C2=NC1=CC1=NC(=CC3=NC(=CC4=NC(=C2)C(C)=C4CCC(=O)O)C(CCC(=O)O)=C3C)C(C=C)=C1C.[Zn]	5µM	i	i	i	i	i
COc1ccc(-n2nnnc2S(=O)(=O)Cc2ccc(C(=O)O)cc2)cc1	i	i	i	i	i	?
O=C(Nc1nnc(SCC(=O)N2CCCc3ccccc32)s1)c1ccc2ccccc2c1	nt	nt	i	3.2µM	nt	nt
COCCc1nn2c(=O)cc(COC(=O)C(c3ccccc3)c3ccccc3)nc2s1	nt	nt	nt	i	i	?
Cc1ccccc1S(=O)(=O)Cc1ccc(C(=O)N2CCN(c3cccc(Cl)c3)CC2)o1	nt	nt	nt	?	i	?
CC(C)c1ccc(NC(=O)c2csnn2)cc1	i	5µM	?	16µM	13µM	i
O=C(O)/C(Cc1ccc([N+](=O)[O-])cc1)=N/O	i[11 µM]	i[11.4 µM]	nt	i[9.22 µM]	i[9.22 µM]	i[11.4 µM]
COc1ccc(Nc2nc(N)c3cc(OC)c(OC)cc3n2)cc1	nt	nt	i	12.6µM	?	?
Cc1ccc(CSc2ccc(-c3cccs3)nn2)cc1	nt	nt	?	i	i	i
COCCNc1nc(-c2ccc(N(C)C)cc2)nc2ccccc12	i	?	nt	10µM	12.6µM	i[11.4 µM]
Cc1ccc(-c2nnc(-c3cccc(Br)c3)o2)cc1	nt	i	i	nt	nt	nt
O=C(CCCc1ccccc1)Nc1cccnc1	nt	nt	i	nt	nt	nt
CC(=O)N1CCc2cc(NC(=O)c3ccc(C)cc3)ccc21	i	6.3µM	i	10µM	6.3µM	i
COc1ccc(C(=O)/C=C/Nc2cc(C)on2)c(OC)c1	i	3.2µM	i	i	i	i
CN(Cc1ccccc1)C(=O)c1cccc(NC(=O)c2nsc3ccccc23)c1	nt	nt	nt	10µM	?	i
CCc1ccccc1NC(=O)Cn1ccn(-c2cc(C)cc(C)c2)c(=O)c1=O	nt	nt	nt	i	i	i
C=Cc1c(C)c2cc3nc(cc4[nH]c(cc5nc(cc1[nH]2)C(C)=C5CCC(=O)O)c(CCC(=O)OC)c4C)[C@@]1(C)C3=CC=C(C(=O)OC)[C@H]1C(=O)OC (tested in a mixture with another compound)	0.25µM	i	i	i	i	?
O=C(CSc1nnc(SCc2ccc(Cl)cc2)s1)N1CCN(C(=O)c2ccco2)CC1	i	4µM	i	i	i	i
Oc1c(CN2CCCCC2)cc(COCc2ccccc2)c2cccnc12	2.51µM	i	i	i	i	i
Cn1ccc2cc3c(cc21)CCN3C(=O)Nc1cccnc1	i	25.1µM!	i	10µM	10µM	i
Cc1ccc(S(=O)(=O)N2CCC(C(=O)O)(c3ccccc3)CC2)cc1	i[11 µM]	i[11.4 µM]	nt	i[9.22 µM]	i[9.22 µM]	i[11.4 µM]
Cc1ccc(CCNC(=O)c2sc3ncccc3c2-n2c(C)ccc2C)cc1	nt	nt	nt	i	i	?
COc1ccccc1-c1cc(C(F)(F)F)nc(S(=O)(=O)CCCC(=O)Nc2ccccc2F)n1	nt	nt	nt	3.16µM	?	?
O=C(Nc1cccc(-c2cn3ccsc3n2)c1)c1ccccc1	?	25.1µM	i	15.8µM	?	?
SMILES	Hsp90 Hop PPI	FLuc inh	IMPase cell inh	p53ts 39C kill	p53ts 32C tox	IkB sig inh
COc1ccc(Cn2nnc3c(=O)[nH]c(C4CCCN(C(=O)c5ccc(C)cc5)C4)nc32)cc1 (stereo not given)	nt	nt	nt	i	i	i
O=C(CCCn1c(=O)c2cccn2c2ccccc21)Nc1cccc(Cl)c1	nt	nt	nt	?	i	i
COc1ccc(S(=O)(=O)N2CCN(c3ccccc3F)CC2)cc1-c1noc(C)n1	nt	nt	nt	13µM	?	i
O=C(CS(=O)(=O)Cc1ccccc1)N1CCN(Cc2ccc3c(c2)OCO3)CC1	i	i	i	12.6µM	12.6µM	i
Oc1ccccc1-c1nnc(COc2ccccc2)o1	i	i	i	i	i	?
CC(C)(C)OC(=O)N1CCC(c2c(C(=O)NCCN3CCC(Cc4ccccc4)CC3)cnn2-c2ccccc2)CC1	nt	nt	nt	32µM	?	i
Cc1ccc2c(Sc3ccc(Cl)cc3)c(C(=O)N3CCC(C)CC3)[nH]c2c1	nt	nt	nt	i	i	i
COc1cc(-c2ccc(N=Nc3ccc4c(S(=O)(=O)O)cc(S(=O)(=O)O)c(N)c4c3O)c(OC)c2)ccc1N=Nc1ccc2c(S(=O)(=O)O)cc(S(=O)(=O)O)c(N)c2c1O	4µM!	i	?	10µM!	?	?
COc1ccc(-c2cc(C(=O)N/N=C/c3ccc(OC)c(OC)c3)[nH]n2)cc1	nt	nt	nt	i	i	nt
COc1ccc(NC(=O)Nc2ccc(C(=O)N3CCOCC3)cc2)cc1	i	i	i	i	i	i
CCc1ccc(S(=O)(=O)Nc2ccc(O)c(C(=O)O)c2)cc1	nt	nt	nt	i	i	nt
CSc1cccc(NC(=O)Nc2ccccc2)c1	?	10µM	i	i	?	?
COc1ccccc1NC(=O)CSc1nnc(-c2ccc(C)cc2)o1	i	i	i	6.31µM	7.94µM	?
COc1ccc2c(c1)Cc1sc(NC(=O)c3cccc(C)c3)nc1-2	nt	nt	i	i	i	?
CN(C)CCCNc1ncnc2c1cnn2-c1ccccc1	nt	nt	i	nt	nt	nt
COc1ccc(/C=N/NC(=O)CCc2n[nH]c(=O)[nH]c2=O)cc1OC	nt	nt	i	nt	nt	nt
Cc1ccc(CSc2nc3cccnc3n2Cc2ccc(C(=O)NCCc3cccs3)cc2)cc1	nt	nt	nt	nt	5µM	nt
CCN1CCN(c2ncnc3c2cnn3-c2cc(Cl)ccc2C)CC1	nt	nt	nt	?	i	?
COc1ccc(OCCSc2ncccn2)cc1	i	25µM	i	?	?	i
Cc1cccc(-c2nnc(-c3ccc(N)cc3)o2)c1	i	13µM	i	?	?	i
Cc1csc2nc(-c3cccc(NC(=O)c4ccccc4F)c3)cn12	nt	nt	nt	6.31µM	?	?
CCN(CCCNC(=O)CN1N=C(c2ccc(OC)cc2)CCC1=O)c1cccc(C)c1	nt	nt	nt	i	i	?
Cc1csc(SCc2nnc(-c3ccccc3Br)o2)n1	i	20µM	i	i	i	i
O=C(NC1CCCCC1)c1ccc(CSc2nc3cccnc3n2Cc2ccccc2F)cc1	nt	nt	nt	nt	i	nt
Cc1ccc(C(=O)/C=C/Nc2ccccn2)cc1	nt	0.4µM	nt	nt	nt	nt
SMILES	Hsp90 Hop PPI	FLuc inh	IMPase cell inh	p53ts 39C kill	p53ts 32C tox	IkB sig inh
Cc1ccc(NC(=O)NCc2c(-n3cccc3)sc3c2CCCC3)c(Cl)c1	nt	nt	nt	i	i	i
CC1=CC(C#N)(C#N)C(C#N)(C#N)C(c2ccccc2)N1 (stereo not given)	3.2µM	i	i	i	i	i
CC(=O)c1c(C)oc2ccc(N(C(=O)Oc3ccccc3)S(=O)(=O)c3ccc(C(C)(C)C)cc3)cc12	nt	nt	i	i	i	i
COc1ccc(-c2nc(CSc3nnc(C)n4c3cc3sccc34)c(C)o2)cc1	nt	nt	nt	i	i	i
CC1Cc2cc(S(=O)(=O)NCc3ccccc3Cl)ccc2N1C(=O)C1CCC1 (stereo not given)	nt	nt	nt	nt	i	nt
COc1ccccc1-c1cc(C(F)(F)F)nc(S(=O)(=O)CCCC(=O)NC(C)C)n1	i	i	i	?	?	i
CC1CCc2nc(NC(=O)c3ccco3)sc2C1 (stereo not given)	i	2µM	i	2.5µM	2.5µM	?
O=C(Nc1ccc2oc(-c3ccccc3)nc2c1)c1cccnc1	i	i	i	i	i	?
